Experimental data published in PubChem BioAssay (EPA / NIEHS).
Values joined by “and” are separate entries in the source; they are usually repeats but may differ in a detail not shown here. Equal values may be shown once. Records with an inconclusive call do not appear. Some structures have more than one record in an assay (separate samples or runs), and their calls can disagree. Active and inactive are the calls of the source. How the source made its calls: active means hit-call score of the fitted dose curve at least 0.9, where 1 is the maximum; inconclusive means response in the unintended direction; inactive means score below 0.9.

test: TOX21_p53_BLA_p4_viability: Viability Assessment in the Tox21 HCT-116 p53 Agonism Beta-lactamase Assay, Phase 4 (AID 2283597);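 further: hits lower the luminescence signal meaning cytotoxicity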
Text: TOX21_p53_BLA_p4 is a cell-based, single-readout assay that uses HCT116, a human intestinal cell line, […] in a 1536-well plate.TOX21_p53_BLA_p4_viability is an assay readout measuring cellular ATP content and detected with CellTiter-Glo Luciferase-coupled ATP quantitation.TOX21_p53_BLA_p4_viability used a type of viability reporter where loss-of-signal activity can be used to understand changes in the cell viability. Furthermore, this assay endpoint can be referred to as a secondary readout, because this assay has produced multiple assay endpoints where this one serves a viability function. To generalize the intended target to other relatable targets, this assay endpoint is annotated to the cell cycle intended target family, where the subfamily is cytotoxicity.
Thawing Method: Place 14 mL of pre-warmed thaw medium into a 15 mL of conical tub. Remove the vial of cells to be thawed from liquid nitrogen and thaw rapidly by placing at 37C in a water bath with gentle agitation for 1-2 minutes. Decontaminate the vial by wiping with 70% ethanol before opening in a biological safety cabinet. Transfer the vial contents drop-wise into 14 mL of thaw medium in a sterile 15-mL conical tub. Centrifuge cells at 900 rpm for 4 minutes and resuspend in thaw medium. Transfer contents to the T75 tissue culture flask containing Thaw Medium and place flask in a humidified 37C/5% CO2 incubator. Switch to growth medium at first passage.Propagation Method: Aspirate medium, rinse once in DPBS, add 0.25% Trypsin/EDTA and swirl to coat the cell evenly. Add an equal volume of Growth Medium to inactivate Trypsin after 2-3 minutes incubation at 37C. Centrifuge cells at 900 rpm for 4 minutes and resuspend in growth medium. Cell should be passage or fed at least twice a week.Assay Protocol: Harvest cells from culture in growth medium and resuspend in assay medium. 2.2 Dispense 4000 cells/5 uL/well into 1536-well black/clear bottom plates using a Multidrop dispenser. After the cells were incubated at 37C for 5 hours, 23 nL of compounds dissolved in DMSO were transferred to the assay plate by a PinTool resulting in a 217-fold dilution. Incubate the plates for 16 hours at 37C, 5% CO2. Add 1 uL of 6X LiveBLAzer FRET B/G (CCF4-AM) Substrate Mixture to each well using a BioRAPTR dispenser and incubate the plates at room temperature for 2 hours. Measure fluorescence intensity at 460 and 530 nm emission and 405 nm excitation by an Envision detector. Data is expressed as the ratio of 460nm/530nm emissions. Add 4 uL of Cell-titer Glo to each well using BioRAPTR and incubate the plates at room temperature for […]. For cell viability readout that measures cytotoxicity, 4 ul/well of CellTiter-Glo reagent was added into the assay plates using a Flying Reagent Dispenser. After 30 min incubation at room temperature, the luminescence intensity in the plates was measured using a ViewLux plate reader.

Row | Structure (SMILES) | outcome | AC50
1 | CCO/C=C1\N=C(c2ccccc2)OC1=O | inactive | 
2 | CC(C)=CCCC(C)CCOC=O (stereo not given) | inactive | 
3 | CCCCCC(C=O)=Cc1ccccc1 | inactive | 
4 | COC(CC(C)CCCC(C)(C)O)OC (stereo not given) | inactive | 
5 | CC(C)CCCCCCc1ccc(OCCOCCO)cc1 | inactive | 
6 | OCC#CCO | inactive | 
7 | C=C(CC(=O)O)C(=O)O | inactive | 
8 | CC(C)C[C@H](NC(=O)OCC1c2ccccc2-c2ccccc21)C(=O)O | inactive | 
9 | CC(C)C(OC(=O)c1ccccc1)C(C)(C)COC(=O)c1ccccc1 (stereo not given) | inactive | 
10 | C=C(C)C(=O)OCCOC1CC2CC1C1C=CCC21 (stereo not given) | inactive | 
11 | NC1CCCCC1N (stereo not given) | inactive | 
12 | CC1(C)O[C@@H]2C[C@H]3[C@@H]4CCC5=CC(=O)C=C[C@]5(C)[C@@]4(F)[C@@H](O)C[C@]3(C)[C@]2(C(=O)CO)O1 | inactive | 
13 | CCCC(=O)C(CC)Sc1ccoc1C (stereo not given) | inactive | 
14 | N[C@@H](Cc1cc(I)c(Oc2cc(I)c(O)c(I)c2)c(I)c1)C(=O)O | inactive | 37 µM (active)
15 | Cc1[nH]c(=O)c(C#N)cc1-c1ccncc1 | inactive | 
16 | CC1C2CC(CC2C2CCCC(O)C2)C1(C)C (stereo not given) | inactive | 
17 | CC(C=O)Cc1ccc(C(C)(C)C)cc1 (stereo not given) | inactive | 
18 | CCCCC1(COC(=O)CCC(=O)O)C(=O)N(c2ccccc2)N(c2ccccc2)C1=O | inactive | 
19 | CCCC(C)=O | inactive | 
20 | Nc1ccc(NCCO)c([N+](=O)[O-])c1 | inactive | 

Row | Structure (SMILES) | outcome | AC50
21 | Cc1cccc(Nc2ccccc2)c1 | inactive | 
22 | c1ccc2[nH]cnc2c1 | inactive | 
23 | OCc1ccc(Cl)cc1Cl | inactive | 
24 | c1ccc(Oc2ccccc2)cc1 | inactive | 
25 | O=C1CCCC=CCCCCCCCCCC1 | inactive | 
26 | CCCCCCCCC=CCCCCCCCC1=NCCN1CCO |  | 86.4 µM (active)
27 | O=C1OC(=O)c2c(Cl)c(Cl)c(Cl)c(Cl)c21 | inactive | 
28 | Cc1cc(S(=O)(=O)O)ccc1N=Nc1c(O)ccc2ccccc12 | inactive | 
29 | COCCOC(=O)c1ccccc1C(=O)OCCOC | inactive | 
30 | c1ccc2cc(Nc3ccc(Nc4ccc5ccccc5c4)cc3)ccc2c1 | inactive | 
31 | Nc1c(Cl)cc(Cl)cc1[N+](=O)[O-] | inactive | 
32 | Brc1ccc(Br)c(Br)c1 | inactive | 
33 | CCCOCCO | inactive | 
34 | CCCCCC(C)=O | inactive | 
35 | Nc1ccc2c(O)cc(S(=O)(=O)O)cc2c1 | inactive | 
36 | C=CCCC(=O)/C=C/C1C(C)=CCCC1(C)C (stereo not given) | inactive | 
37 | CCC1(c2ccccc2)C(=O)NCNC1=O | inactive | 
38 | CCCCC(CC)COC(=O)c1ccc(O)cc1 (stereo not given) |  | 72.2 µM (active) and 45.9 µM (active)
39 | O=C1c2ccccc2C(=O)c2c(O)ccc(O)c21 | inactive | 
